Measurements reported in PubChem BioAssay (NCATS).
“And” between values parts separate entries of the source, which are not always exact repeats. Identical values can stand only once. Inconclusive results are not listed. The source made the active and inactive calls. Unless noted, calls follow the shape of the dose curve; as a rule, active = well fitted curve in the direction sought with a large enough effect; inconclusive = small, poorly fitted or top-dose-only effect, or another doubt; inactive = no such curve, though single readings can be large; an effect the other way counts as inactive or inconclusive.

Legend:
[1] = Cell Viability - BJ (AID 421; calls by dose curve;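 also: potency is read from the fitted curve at half-maximal effect; cells exposed to compound for 40 hours at 37 °C before readout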); conditions: BJ fibroblast viability, qHTS
How it was run: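 Normal human BJ foreskin fibroblasts, 1500/well in complete medium, treated 40 hr at 37 °C. Cellular ATP by CellTiter-Glo luminescence; normalized to DMSO and 100 uM tamoxifen, AC50 from Hill fit.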

[2] = Cell Viability - Jurkat (AID 426;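 active = dose-dependent loss of cell ATP signal giving a full or clear fitted curve, ranked by lower potency value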; also: potency is read from the fitted curve at half-maximal effect); conditions: qHTS
How it was run: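 Cytotoxicity was scored as loss of cellular ATP, measured by luciferase-based luminescence, in Jurkat clone E6-1 cells after 40 h compound treatment; tamoxifen and doxorubicin served as positive controls.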

[3] = Cell Viability - Hek293 (AID 427;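 active = compounds whose dose-response curve shows a full or clear partial loss of cell viability, called from curve shape rather than a numeric limit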;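 also: potency is read from the fitted curve at half-maximal effect; cells exposed to compound for 40 hours at 37 °C before reading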); conditions: qHTS
How it was run: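 HEK293 cells in complete medium were exposed to compound for 40 hr at 37 °C, then cellular ATP was read by CellTiter-Glo luminescence. Data were normalized to DMSO (basal) and 100 uM tamoxifen (100% inhibition), and AC50 came from Hill fits.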

[4] = Cell Viability - HepG2 (AID 433; calls by dose curve;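 also: potency is read from the fitted curve at half-maximal effect; potency for ATP loss meaning cytotoxicity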); conditions: qHTS
How it was run: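 Read-out is luciferase-based quantitation of cellular ATP as a measure of viable HepG2 cells after 40 h treatment at 37 °C. Signal decrease is scaled between DMSO-only and 100 uM tamoxifen controls, with AC50 fitted by the Hill equation.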

[5] = Cell Viability - MRC5 (AID 434; calls by dose curve;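 also: potency is read from the fitted curve at half-maximal effect; potency reflects cytotoxicity seen as loss of intracellular ATP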); conditions: MRC5 lung fibroblast viability, qHTS
How it was run: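 AC50 values come from Hill-equation fits of intracellular ATP loss, measured by CellTiter-Glo luminescence. Normal lung fibroblasts (MRC5) had 40 hr compound treatment at 37 C, normalized between DMSO and 100 uM tamoxifen.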

[6] = Cell Viability - SK-N-SH (AID 435; calls by dose curve;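 also: potency is read from the fitted curve at half-maximal effect; compound exposure lasted 40 h at 37 °C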); conditions: SK-N-SH neuroblastoma cell viability qHTS
How it was run: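 Luminescent ATP signal served as the viability read-out after 40 hours of compound treatment of human neuroblastoma SK-N-SH cells. Concentration-response data, scaled between DMSO and 100 uM tamoxifen, gave AC50 values by standard Hill modeling.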

[7] = Cell Viability - HUV-EC-C (AID 542); conditions: HUV-EC-C endothelial cell viability, qHTS; series mostly up to 92.2 µM; also: % is scaled to controls: 0 for no effect and ±100 for the full control effect; nearly all actives have a fitted effect of over 35% in size
How it was run: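 Concentration-dependent ATP loss in HUV-EC-C cells is the measure. Exposure lasts 40 hr at 37 °C; luminescence follows CellTiter-Glo addition, and Hill fits give AC50.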

[8] = Cellular Toxicity (caspase-3) HepG2 (AID 654); conditions: HepG2 caspase-3 activation, luminescence, 0% = DMSO only, 100% = tamoxifen; series mostly up to 92.2 µM;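 also: cells exposed to compound for 16 hours before reading; 0% = DMSO alone and 100% = caspase signal from 100 µM tamoxifen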
How it was run: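 Concentration-response AC50 values reflect caspase-3/7 induction in HepG2 cells after 16 hours of compound exposure, quantified by luminescence from liberated aminoluciferin and referenced to 100 uM tamoxifen as full stimulation.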

[9] = Cellular Toxicity (caspase-3) SK-N-SH (AID 661); conditions: SK-N-SH caspase-3 activation, qHTS; series mostly up to 91.7 µM
How it was run: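 Apoptosis readout in SK-N-SH neuroblastoma: Caspase-Glo 3/7 luminescence following 16 hr treatment in complete culture medium. Normalization used DMSO and 10 uM staurosporine controls.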

[10] = Cellular Toxicity (caspase-3) N2a (AID 665); conditions: N2a cells, luminescence, normalized: DMSO 0%, 10 µM staurosporine 100%; series mostly up to 92.2 µM;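 also: compound exposure lasted 16 h at 37 °C before readout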
How it was run: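 Concentration-response qHTS: compound-induced caspase-3/7 luminescence in N2a cells (16 h, 37 °C), relative to DMSO and 10 uM staurosporine controls; AC50 obtained using the standard Hill equation.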

[11] = Cellular Toxicity (caspase-3) NIH 3T3 (AID 666); conditions: NIH 3T3 caspase-3 activation, apoptosis/toxicity; series mostly up to 92.2 µM;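 also: caspase signal read after 16 h compound exposure; 0% = DMSO basal and 100% = 100 µM tamoxifen stimulation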
How it was run: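 Activity: caspase-3/7 induction, NIH 3T3 cells, 16 hr treatment at 37°C, luminescent Caspase-Glo detection; AC50 via Hill equation.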

[12] = Cellular Toxicity (caspase-3) Renal Proximal Tubule (AID 667); conditions: renal proximal tubule cells; series mostly up to 91.7 µM;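 also: cells exposed to compound for 16 hours at 37 °C before detection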
How it was run: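 AC50 derived by standard Hill fit of concentration-response data, normalized between DMSO basal and 10 uM staurosporine as 100% stimulation. Cells: primary rat kidney proximal tubule, 16 h treatment at 37 °C.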

[13] = MultiTox-Fluor Cytotoxicity Assay - LYMP1-003 - Dead Cells (AID 961); conditions: LYMP1-003 lymphoblastoid cells, dead-cell protease fluorescence; series mostly up to 92.2 µM;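 also: 0% = DMSO and 100% = tetraoctylammonium bromide; nearly all actives have a fitted effect of over 70% in size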
How it was run: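 LYMP1-003 human lymphoblastoid cells (2500/well) exposed to compound 16 h at 37 C in complete medium; dead-cell protease read with bis-AAF-R110 fluorescence (Ex/Em 485/520) after 60 min at room temperature. Normalized to DMSO and 15 uM tetraoctylammonium bromide; AC50 from Hill fit.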

[14] = Cell Viability - LYMP2-007 (AID 979); conditions: LYMP2-007 lymphoblastoid cell viability; series mostly up to 92.2 µM;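 also: cells exposed to compound for 24 h before reading; 0% = DMSO only and the negative end = 92 µM tetraoctylammonium bromide; nearly all actives have a fitted effect of over 60% in size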
How it was run: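 Measured via luciferase-based ATP quantitation: lymphoblastoid cells, 24 hr compound exposure at 37 C, AC50 from Hill fits.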

[15] = Cell Viability - LYMP1-002 - Assay at 24 hr (AID 993); conditions: LYMP1-002 lymphoblastoid cells viability; series mostly up to 92.2 µM; also: % is scaled to controls: 0 for no effect and ±100 for the full control effect
How it was run: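 Viability was judged from intracellular ATP using a luciferase read-out, following a 24-hour compound incubation at 37 C of lymphoblastoid cells seeded at 2500 per well. Concentration-response data were fitted to the Hill equation for AC50.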

[16] = qHTS Assay for Identification of Small Molecule Inducers of Hypoxia Response (AID 2120; active = well fitted curve in the direction sought with a large enough effect in the signal ratio, with a control signal flat, not every such curve was filed as active; the % refers to the signal ratio; also: 0% is about no effect); conditions: hypoxia response reporter cells, beta-lactamase ratio readout; series mostly up to 104 µM
How it was run: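 HRE-bla ME-180, 2500 cells/well, 0.5% dialyzed FBS medium; cpd titration, 17 h 37 degrees C; CCF4 2.5 h RT; Ex 405, Em 460/530 ratio -> %Activity, AC50.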

[17] = target: Peroxisome proliferator-activated receptor alpha (Homo sapiens) (UniProt Q07869); test: qHTS assay for small molecule agonists of the peroxisome proliferator-activated receptor alpha (PPARalpha) signaling pathway (AID 651778); conditions: PathHunter PPARalpha complementation, chemiluminescence, 6 h; stronger effect = higher value; also: % of control where 0% means no effect
Chain of Peroxisome proliferator-activated receptor alpha (Homo sapiens) (Q07869 whole entry, looked up): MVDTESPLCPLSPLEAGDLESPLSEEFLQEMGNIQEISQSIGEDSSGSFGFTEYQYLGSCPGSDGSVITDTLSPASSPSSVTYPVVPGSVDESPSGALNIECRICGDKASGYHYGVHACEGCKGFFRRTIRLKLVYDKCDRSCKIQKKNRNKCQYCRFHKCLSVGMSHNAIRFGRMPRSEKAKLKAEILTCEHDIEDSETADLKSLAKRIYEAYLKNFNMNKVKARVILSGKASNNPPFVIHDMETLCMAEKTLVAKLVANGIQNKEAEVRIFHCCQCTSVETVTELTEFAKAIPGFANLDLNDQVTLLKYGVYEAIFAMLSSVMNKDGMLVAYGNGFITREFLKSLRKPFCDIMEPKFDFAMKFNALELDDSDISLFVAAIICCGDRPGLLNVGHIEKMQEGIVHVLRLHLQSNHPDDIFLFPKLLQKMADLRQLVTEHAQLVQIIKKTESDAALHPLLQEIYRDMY
How it was run: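 Chemiluminescence from complemented enzyme reported PPARalpha activation in cells after 6 hr of compound treatment at 37 C. The detection reagent was incubated for 60 min at room temperature, and compounds were scored as agonists.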

[18] = qHTS assay for small molecule agonists of the antioxidant response element (ARE) signaling pathway measured by Nrf2-dependant transcriptional activity - cell viability counter screen (AID 720653; active = well fitted curve in the direction sought with a large enough effect in the repeat runs; an effect the other way counts as inactive or inconclusive; also: % is scaled to controls: 0 for no effect and ±100 for the full control effect); conditions: ARE-bla HepG2 viability, CellTiter-Glo ATP luminescence, 16 h; stronger effect = lower value
How it was run: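 Cytotoxicity counter screen: intracellular ATP quantified by CellTiter-Glo luminescence in the same ARE-bla HepG2 plates, after 16 h compound exposure and a 2 h beta-lactamase substrate step.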

[19] = qHTS assay for cell viability of HEK293 cells (AID 743288); conditions: ATP luminescence (CellTiter-Glo), 18 h, stronger effect = lower value; also: % is scaled to controls: 0 for no effect and ±100 for the full control effect; nearly all actives have a fitted effect of over 50% in size
How it was run: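 Viable-cell counts were inferred from luciferase-based ATP content in HEK293 cells seeded at 2,000/well, pre-incubated ≥5 h, then dosed with DMSO-solubilised compounds for 18 h at 37 C.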

[20] = qHTS assay for cell viability of the p53RE-bla HCT-116 cell line (AID 743292); conditions: p53RE-bla HCT-116 viability, ATP luminescence, 16 h; series mostly up to 95 µM; also: % is scaled to controls: 0 for no effect and ±100 for the full control effect; nearly all actives have a fitted effect of over 55% in size
How it was run: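 Viability of compound-treated p53RE-bla HCT-116 cells is taken from ATP-dependent luciferase luminescence. Treatment lasts 16 h at 37 C after a 5 h settling period; detection follows 30 min at room temperature.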

Nc1ncc([N+](=O)[O-])s1
inactive: Potency [1] > 92 µM | Potency [2] > 92 µM | Potency [3] > 92 µM | Potency [4] > 92 µM | Potency [5] > 92 µM | Potency [6] > 92 µM | Potency [7] | outcome [8] | Potency [9] | outcome [10] | Potency [11] | outcome [12] | Potency [13] | Potency [14] | Potency [15] | Potency [16] | max response [17] 7.02% | max response [18] 0.285% | max response [19] -7.17% | Potency [20]

Nn1cnnc1
inactive: Potency [1] > 92 µM | Potency [2] > 92 µM | Potency [3] > 92 µM | Potency [4] > 92 µM | Potency [5] > 92 µM | Potency [6] > 92 µM | Potency [7] | outcome [8] | Potency [9] | outcome [10] | Potency [11] | outcome [12] | Potency [13] | Potency [14] | Potency [15] | Potency [16] | max response [17] -0.452% | max response [18] -3.98% | max response [19] -1.3% | Potency [20]

Cc1ccc(N)cc1Cl
inactive: Potency [1] > 92 µM | Potency [2] > 92 µM | Potency [3] > 92 µM | Potency [4] > 92 µM | Potency [5] > 92 µM | Potency [6] > 92 µM | Potency [7] | outcome [8] | Potency [9] | outcome [10] | Potency [11] | outcome [12] | Potency [13] | Potency [14] | Potency [15] | Potency [16] | max response [17] 3.75% | max response [18] 7.4% | max response [19] -1.75% | Potency [20]

FC(Cl)(Cl)Cl
inactive: Potency [1] > 92 µM | Potency [2] > 92 µM | Potency [3] > 92 µM | Potency [4] > 92 µM | Potency [5] > 92 µM | Potency [6] > 92 µM | Potency [7] | outcome [8] | Potency [9] | outcome [10] | Potency [11] | outcome [12] | Potency [13] | Potency [14] | Potency [15] | Potency [16] | max response [17] -4.74% | max response [18] -4.09% | max response [19] -1.1% | Potency [20]

Cc1ccc2c(C)cccc2c1
inactive: Potency [1] > 92 µM | Potency [2] > 92 µM | Potency [3] > 92 µM | Potency [4] > 92 µM | Potency [5] > 92 µM | Potency [6] > 92 µM | Potency [7] | outcome [8] | Potency [9] | outcome [10] | Potency [11] | outcome [12] | Potency [13] | Potency [14] | Potency [15] | Potency [16] | max response [17] 3.14% | max response [18] -2.91% | max response [19] 11.2% | Potency [20]

C1CC2OC2CC1C1CO1 (stereo not given)
inactive: Potency [1] > 92 µM | Potency [2] > 92 µM | Potency [3] > 92 µM | Potency [4] > 92 µM | Potency [5] > 92 µM | Potency [6] > 92 µM | Potency [7] | outcome [8] | Potency [9] | outcome [10] | Potency [11] | outcome [12] | Potency [13] | Potency [14] | Potency [15] | Potency [16] | max response [17] -1.95% and -1.6% | max response [18] -8.97% and -5.29% | max response [19] -9.23% and -6.84% | Potency [20]

O=[N+]([O-])c1ccc(Cl)c(Cl)c1Cl
inactive: Potency [1] > 92 µM | Potency [2] > 92 µM | Potency [3] > 92 µM | Potency [4] > 92 µM | Potency [5] > 92 µM | Potency [6] > 92 µM | Potency [7] | outcome [8] | Potency [9] | outcome [10] | Potency [11] | outcome [12] | Potency [13] | Potency [14] | Potency [15] | Potency [16] | max response [17] 10.7% | max response [18] -7.85% | max response [19] 8.59% | Potency [20]

CC(C)CON=O
inactive: Potency [1] > 92 µM | Potency [2] > 92 µM | Potency [3] > 92 µM | Potency [4] > 92 µM | Potency [5] > 92 µM | Potency [6] > 92 µM | Potency [7] | outcome [8] | Potency [9] | outcome [10] | Potency [11] | outcome [12] | Potency [13] | Potency [14] | Potency [15] | Potency [16] | max response [17] -1.42% | max response [18] 3.18% | max response [19] -12.6% | Potency [20]

CCCCOC(=O)c1ccccc1N
inactive: Potency [1] > 92 µM | Potency [2] > 92 µM | Potency [3] > 92 µM | Potency [4] > 92 µM | Potency [5] > 92 µM | Potency [6] > 92 µM | Potency [7] | outcome [8] | Potency [9] | outcome [10] | Potency [11] | outcome [12] | Potency [13] | Potency [14] | Potency [15] | Potency [16] | max response [17] -4.62% | max response [18] 4.85% | max response [19] -7.97% | Potency [20]

O=Cc1ccc2c(c1)OCO2
inactive: Potency [1] > 92 µM | Potency [2] > 92 µM | Potency [3] > 92 µM | Potency [4] > 92 µM | Potency [5] > 92 µM | Potency [6] > 92 µM | Potency [7] | outcome [8] | Potency [9] | outcome [10] | Potency [11] | outcome [12] | Potency [13] | Potency [14] | Potency [15] | Potency [16] | max response [17] -6.34% | max response [18] 2.8% | max response [19] -0.123% | Potency [20]

ClC(Br)Br
inactive: Potency [1] > 92 µM | Potency [2] > 92 µM | Potency [3] > 92 µM | Potency [4] > 92 µM | Potency [5] > 92 µM | Potency [6] > 92 µM | Potency [7] | outcome [8] | Potency [9] | outcome [10] | Potency [11] | outcome [12] | Potency [13] | Potency [14] | Potency [15] | Potency [16] | max response [17] -8.35% | max response [18] 0.446% | max response [19] 0.132% | Potency [20]
